{
  "source": "the supplement of paper PMC11417369",
  "note": "Over roughly 25,000 sequences, “ln(normalized median fluorescence intensity)” has its median near 9.3; the highest 2% begin near 10. The entries come from a sample that favours the highest values as a whole.",
  "data": [
    {"tested_on": "PF3D7_0420300 AP2 domain 1 (GST-tagged)", "assay": "gcPBM binding intensity (ln(normalized median fluorescence intensity)); higher = stronger DNA binding", "outline": "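An Agilent 4 × 180k array of primer-extended double-stranded 36-bp intergenic genomic probes, with negative controls, was incubated for 1 h with GST-tagged P. falciparum DNA-binding domains expressed in E. coli. Alexa488 anti-GST antibody detected bound protein, scanned at 488 nm. Binding intensity is the highest Masliner-normalised natural-log median intensity across replicate spots of either probe orientation.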", "values": [
      {"sequence": "ATATGACTGTTCATTTGTACGTATAATTATATACGT [XGTACX_site3372]", "gcPBM binding intensity (ln)": 9.33},
      {"sequence": "TAAAGGCAAACAAACACACACACATATATACATATA [CACACA_site2123]", "gcPBM binding intensity (ln)": 10.2},
      {"sequence": "AAATTTTTTAATTTTTCTCATTTAATTTAAAAATTA [GTGCAC_negctrl_site155]", "gcPBM binding intensity (ln)": 8.88},
      {"sequence": "TAATAAAAGATATATACACACAAATAAATAAATAAA [CACACA_site7818]", "gcPBM binding intensity (ln)": 9.72},
      {"sequence": "CATATTTGTGGACACACACACATATTTATATATATA [CACACA_site5887]", "gcPBM binding intensity (ln)": 9.75},
      {"sequence": "AAAAAATCAAAACACACACACACACTAGAAAAAAAA [CACACA_site4909]", "gcPBM binding intensity (ln)": 10.3},
      {"sequence": "ATTAAACATAAATATGCACACATATACATATATTCA [CACACA_site8850]", "gcPBM binding intensity (ln)": 9.4},
      {"sequence": "AATATAAGAAAAATAACACACACATAAACATATATA [CACACA_site8899]", "gcPBM binding intensity (ln)": 10.1},
      {"sequence": "ACAGAAAAAAGACACACACACATAATATACATACAT [CACACA_site6991]", "gcPBM binding intensity (ln)": 10.2},
      {"sequence": "ATAATATGAAAACACACACACACACTAATAAAAAAA [CACACA_site8617]", "gcPBM binding intensity (ln)": 10.2},
      {"sequence": "CTTTTTAATGAATACACACACACACCGATATATATA [CACACA_site5296]", "gcPBM binding intensity (ln)": 10.1},
      {"sequence": "ATAACAAAATAAAACACACACACAAATGTACATATA [CACACA_site2425]", "gcPBM binding intensity (ln)": 10.3},
      {"sequence": "ATTAAAAAAGAATATACACACCAAAACTGTTTGTTA [CACACA_site4687]", "gcPBM binding intensity (ln)": 9.21},
      {"sequence": "GTACATAGGTATAGCACACACAAATGTAGGTATTTT [CACACA_site4049]", "gcPBM binding intensity (ln)": 9.65},
      {"sequence": "CATATACATAGACACACACACACATAAATAAATATA [CACACA_site6749]", "gcPBM binding intensity (ln)": 10.1},
      {"sequence": "CATTATAAGAAACACACACACATATATATATATATA [CACACA_site1051]", "gcPBM binding intensity (ln)": 9.73},
      {"sequence": "ATTAAATAAACCATTACACACTTTTATGTTTTGAAA [CACACA_site1143]", "gcPBM binding intensity (ln)": 9.3},
      {"sequence": "AAAAAAAAAAATATCACACACACATAAATATAAACA [CACACA_site7138]", "gcPBM binding intensity (ln)": 10.1},
      {"sequence": "CGCACACGCAGACACACACACACATATAAATAAATA [CACACA_site7101]", "gcPBM binding intensity (ln)": 9.86},
      {"sequence": "AAAAATATAAACTGCACACACAAAAAAAAAAGAGAA [CACACA_site1367]", "gcPBM binding intensity (ln)": 10.1},
      {"sequence": "ATTATAAATAAAATATGTACATATGTATAAATACAT [XGTACX_site4002]", "gcPBM binding intensity (ln)": 9.21},
      {"sequence": "ACTTATATAAAACATTAACACACAAAGAAAAAAAAT [CACACA_site8529]", "gcPBM binding intensity (ln)": 9.96},
      {"sequence": "TACACCCACCCACATACACACACATACACATATATA [CACACA_site8503]", "gcPBM binding intensity (ln)": 10.2},
      {"sequence": "TTTTTTTTTTTTTTTTTTTTACCCCTTTTTCAAAAA [CACACA_negctrl_site1524]", "gcPBM binding intensity (ln)": 8.39},
      {"sequence": "AAAAAAAAGAAACACACACACATACACATAAATATA [CACACA_site3807]", "gcPBM binding intensity (ln)": 10.1},
      {"sequence": "AGGATATATAATTAAGTGCATTAATTCAAAATAAAA [GTGCAC_site9702]", "gcPBM binding intensity (ln)": 9.17},
      {"sequence": "TTGTACTACAATCCTTTATTTATTTAAACCTGTATG [CACACA_negctrl_site428]", "gcPBM binding intensity (ln)": 9.14},
      {"sequence": "CTAGCAAATACATACACACACACACCGATACATATA [CACACA_site9164]", "gcPBM binding intensity (ln)": 10.2},
      {"sequence": "GGCATACACAGACACACACACACACCCACATATATA [CACACA_site591]", "gcPBM binding intensity (ln)": 10.3},
      {"sequence": "TATATATATATATTATGTACTCATTTATTATCTTTT [XGTACX_site8051]", "gcPBM binding intensity (ln)": 9.36},
      {"sequence": "AACATATAAAAATATGCACACACAGGAATACAAACA [CACACA_site8127]", "gcPBM binding intensity (ln)": 10.3},
      {"sequence": "CAGTAGTATATACTATGTACATATTTATATTATATT [XGTACX_site4964]", "gcPBM binding intensity (ln)": 9.22},
      {"sequence": "AATATAAACACAAACACACACATATATATATATATA [CACACA_site4307]", "gcPBM binding intensity (ln)": 9.68},
      {"sequence": "CACGCGCACGAACACACACACACACGCATATAAATA [CACACA_site7103]", "gcPBM binding intensity (ln)": 10.3},
      {"sequence": "TATTGTAGAGGCAAAAGTACACATTTAATAATTTCC [XGTACX_site1151]", "gcPBM binding intensity (ln)": 9.23},
      {"sequence": "AAAAGATAATTATGCACACACACACCCAGACACAAC [CACACA_site5428]", "gcPBM binding intensity (ln)": 10.1},
      {"sequence": "AAAATACATAGACACACACACACACGGATATAAATA [CACACA_site7643]", "gcPBM binding intensity (ln)": 10.2},
      {"sequence": "TATATATATATATATATATATATATATATATATATT [CACACA_negctrl_site1440]", "gcPBM binding intensity (ln)": 8.8},
      {"sequence": "AACTTTTAGAAGAACACACACATATAGATTATGACC [CACACA_site6256]", "gcPBM binding intensity (ln)": 9.86},
      {"sequence": "ACTATTAACAGTGTAGTGCAAAAAGGTTAATTATTA", "gcPBM binding intensity (ln)": 9.42},
      {"sequence": "AAGATAATTACGCACACACACACACGCCCACAACTA [CACACA_site7255]", "gcPBM binding intensity (ln)": 10.2},
      {"sequence": "ATTTTTTTCATAGACACACACAATATATCTGTTTCC [CACACA_site3023]", "gcPBM binding intensity (ln)": 9.83},
      {"sequence": "CCCACAGACGGACACACACACACACCGACACATATA [CACACA_site4356]", "gcPBM binding intensity (ln)": 10.2},
      {"sequence": "ATGTAATATATTATATGTACATATTTTTATGTAGAT [XGTACX_site5945]", "gcPBM binding intensity (ln)": 9.2},
      {"sequence": "AAAAGCAAGTTCCAGGGTACATATATATGAAAAAAC [XGTACX_site2408]", "gcPBM binding intensity (ln)": 9.58},
      {"sequence": "TAAATAAGCACATACACACATACATACATACATAAA [CACACA_site4017]", "gcPBM binding intensity (ln)": 9.87},
      {"sequence": "TTTTTTTTTCAAGAGGTGCGTGTATTTTAACAAAAA", "gcPBM binding intensity (ln)": 9.03},
      {"sequence": "AAAAAAAAAGATCACACACACATAAATATAAACAAA [CACACA_site5285]", "gcPBM binding intensity (ln)": 10.2},
      {"sequence": "GGGAAAATAAATAAAGTGCAGATATTAAAAGTTGTA", "gcPBM binding intensity (ln)": 9.41},
      {"sequence": "AACATAAAAAAAATATGTACATATATAATATATATA [XGTACX_site3764]", "gcPBM binding intensity (ln)": 9.29},
      {"sequence": "TAAATTTATAAATCACGTACATATTTATTTATATTT [XGTACX_site4532]", "gcPBM binding intensity (ln)": 9.19},
      {"sequence": "TATATATTATATAAATAAATAAATATATATATTTAT [TGCATGCA_negctrl_site270]", "gcPBM binding intensity (ln)": 8.94},
      {"sequence": "TTTTATAAATCTAAACGTATCTAAATGAATAATTAA [GTGCAC_negctrl_site44]", "gcPBM binding intensity (ln)": 8.84},
      {"sequence": "ATTTGGCATGGACACACACACACACCGACAGACATA [CACACA_site4491]", "gcPBM binding intensity (ln)": 10.2},
      {"sequence": "ATAAGAAAAAAGAACTGTACTAATAAAATATAAAAA [XGTACX_site3715]", "gcPBM binding intensity (ln)": 9.3},
      {"sequence": "TTTATAAAAATATACACACATACAAATATGCATATA [CACACA_site712]", "gcPBM binding intensity (ln)": 9.44},
      {"sequence": "CATATACATCCACATACACACATACACCCATACACA [CACACA_site5038]", "gcPBM binding intensity (ln)": 9.74},
      {"sequence": "TTCATTCTATAAAACACACAAATATTTTTGTATCCC [CACACA_site6458]", "gcPBM binding intensity (ln)": 9.2}
    ]}
  ]
}
